Experimental data reported in publication PMC8384837, “Expanding the binding specificity for RNA recognition by a PUF domain”.

Each sequence was assayed against PUM1 PUF domain R3-MFG (Homo sapiens, UniProt Q14671 828-1176, C935M;R936F;Q939G) (assay: yeast three-hybrid, YBZ-1, SC-Leu-His + 0.5 mM 3-AT, 4 days). Details: tags: N-Gal4 AD-HA kept; label: inside an RPR1-promoter hybrid RNA with tandem MS2 sites; ssRNA.
In short: (§1)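 Pumilio-1 PUF domain libraries, randomized (NNK) at the three base-contacting residues of each repeat, were co-expressed with matching RNA elements from a centromeric plasmid in strain YBZ-1 (LexA–MS2 coat fusion, HIS3 reporter). Transformants were plated on SC-Leu (input) and SC-Leu-His + 0.5 mM 3-AT (selection) for four days, and repeat regions were PCR-amplified and Illumina-sequenced. The interaction score is the log2 change in variant frequency from input to selection, with pseudocount 1 where absent.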
In the case of “GGCUAGAACUAGUGGAUCCCCCGGCGCCCGGCGGCUCGAGCCCGGGUAAGUGUAAGUAGUCUGCAUGCCGCCGGGCGCCAUGCCUGCAGGUCGACUCUAGAAAACAUG”, the binding signal is reported as 5.73 log2 enrichment (interaction score).
With “GGCUAGAACUAGUGGAUCCCCCGGCGCCCGGCGGCUCGAGCCCGGGUAAGUGUAAUUAGUCUGCAUGCCGCCGGGCGCCAUGCCUGCAGGUCGACUCUAGAAAACAUG” the binding signal was 4.71 log2 enrichment (interaction score).
With “GGCUAGAACUAGUGGAUCCCCCGGCGCCCGGCGGCUCGAGCCCGGGUAAGUGUAAAUAGUCUGCAUGCCGCCGGGCGCCAUGCCUGCAGGUCGACUCUAGAAAACAUG” the binding signal was 2.43 log2 enrichment (interaction score).

The sequences below were run against PUM1 PUF domain R3-YRV (Homo sapiens, UniProt Q14671 828-1176, C935Y;Q939V) in the same assay as above. Details: tags: N-Gal4 AD-HA kept; label: inside an RPR1-promoter hybrid RNA with tandem MS2 sites; ssRNA.
In short: as §1
“GGCUAGAACUAGUGGAUCCCCCGGCGCCCGGCGGCUCGAGCCCGGGUAAGUGUAAGUAGUCUGCAUGCCGCCGGGCGCCAUGCCUGCAGGUCGACUCUAGAAAACAUG” was tested, and the binding signal was 4.59 log2 enrichment (interaction score).
“GGCUAGAACUAGUGGAUCCCCCGGCGCCCGGCGGCUCGAGCCCGGGUAAGUGUAAUUAGUCUGCAUGCCGCCGGGCGCCAUGCCUGCAGGUCGACUCUAGAAAACAUG” was tested, and the binding signal was 0.78 log2 enrichment (interaction score).
In the case of “GGCUAGAACUAGUGGAUCCCCCGGCGCCCGGCGGCUCGAGCCCGGGUAAGUGUAAAUAGUCUGCAUGCCGCCGGGCGCCAUGCCUGCAGGUCGACUCUAGAAAACAUG”, the binding signal is reported as 0.2 log2 enrichment (interaction score).

What follows are sequences tested against PUM1 PUF domain R1-KCR (Homo sapiens, UniProt Q14671 828-1176, S863K;R864C;Q867R) in the same assay as above. Details: tags: N-Gal4 AD-HA kept; label: inside an RPR1-promoter hybrid RNA with tandem MS2 sites; ssRNA.
In short: as §1
With “GGCUAGAACUAGUGGAUCCCCCGGCGCCCGGCGGCUCGAGCCCGGGUAAGUGUAAAUUGUCUGCAUGCCGCCGGGCGCCAUGCCUGCAGGUCGACUCUAGAAAACAUG” the binding signal was 5.43 log2 enrichment (interaction score).
“GGCUAGAACUAGUGGAUCCCCCGGCGCCCGGCGGCUCGAGCCCGGGUAAGUGUAAAUGGUCUGCAUGCCGCCGGGCGCCAUGCCUGCAGGUCGACUCUAGAAAACAUG” was tested, and the binding signal was 2.46 log2 enrichment (interaction score).
For “GGCUAGAACUAGUGGAUCCCCCGGCGCCCGGCGGCUCGAGCCCGGGUAAGUGUAAAUCGUCUGCAUGCCGCCGGGCGCCAUGCCUGCAGGUCGACUCUAGAAAACAUG”, the binding signal was 7.51 log2 enrichment (interaction score).
